# Results filed as inconclusive are left out. The source holds several records for some structures; these can differ, active in one and inactive in another. Activity calls are given as the source filed them. Rule for the calls: active = hit-call score of the fitted dose curve at least 0.9, where 1 is the maximum; inconclusive = response in the unintended direction; inactive = score below 0.9.
# Legend:
# [1] = ACEA_AR_agonist_AUC_viability: ACEA Biosciences xCELLigence Real-Time Cell Analysis on Androgen Receptor Agonism for Viability (AID 2283775);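 for AC50: viability read 80 hours after compound addition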
# Procedure, shortened: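 Real-time impedance tracking of 22Rv1 growth, readings every 5 min for 5 h then hourly; area-under-curve viability endpoint at 80 hours, relative to DMSO. Compounds at eight concentrations, 1:4 steps, top 100 uM, n = 2.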
# [2] = ACEA_AR_antagonist_AUC_viability: ACEA Biosciences xCELLigence Real-Time Cell Analysis on Androgen Receptor Antagonism for Viability (AID 2283776);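 note: 22Rv1 human prostate cancer cells growing on impedance electrode plates; hits lower the growth signal relative to DMSO meaning cytotoxicity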
# Procedure, shortened: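 Real-time electrical impedance tracks 22Rv1 proliferation after continuous compound exposure (top 100 uM final, 1:4 steps, 8 concentrations). The 80 h area-under-curve serves as the cytotoxicity readout relative to DMSO.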
# [3] = ACEA_ER_AUC_viability: ACEA Biosciences xCELLigence Real-Time Cell Analysis on Estrogen Receptor Agonism for Viability (AID 2283782);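 note: hit means loss of impedance signal meaning reduced cell growth or viability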
# Procedure, shortened: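 T-47D; phenol red-free RPMI1640 + 10% CS-FBS; 8 conc., 1:4 serial, max 100 uM final, ≤0.5% DMSO; n = 2; continuous exposure; impedance monitored to 80 h post-dose; AUC vs DMSO.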
# AR (gene 367) [4] = target: AR (gene 367) (UniProt P10275); assay: ACEA_AR_antagonist_80hr: ACEA Biosciences xCELLigence Real-Time Cell Analysis on Androgen Receptor Antagonism for Proliferation (AID 2283787);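 note: 22Rv1 human prostate cancer cells with growth followed by electrical impedance; hits lower the impedance growth signal relative to DMSO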
# AR (gene 367), sequence (P10275 whole entry, looked up): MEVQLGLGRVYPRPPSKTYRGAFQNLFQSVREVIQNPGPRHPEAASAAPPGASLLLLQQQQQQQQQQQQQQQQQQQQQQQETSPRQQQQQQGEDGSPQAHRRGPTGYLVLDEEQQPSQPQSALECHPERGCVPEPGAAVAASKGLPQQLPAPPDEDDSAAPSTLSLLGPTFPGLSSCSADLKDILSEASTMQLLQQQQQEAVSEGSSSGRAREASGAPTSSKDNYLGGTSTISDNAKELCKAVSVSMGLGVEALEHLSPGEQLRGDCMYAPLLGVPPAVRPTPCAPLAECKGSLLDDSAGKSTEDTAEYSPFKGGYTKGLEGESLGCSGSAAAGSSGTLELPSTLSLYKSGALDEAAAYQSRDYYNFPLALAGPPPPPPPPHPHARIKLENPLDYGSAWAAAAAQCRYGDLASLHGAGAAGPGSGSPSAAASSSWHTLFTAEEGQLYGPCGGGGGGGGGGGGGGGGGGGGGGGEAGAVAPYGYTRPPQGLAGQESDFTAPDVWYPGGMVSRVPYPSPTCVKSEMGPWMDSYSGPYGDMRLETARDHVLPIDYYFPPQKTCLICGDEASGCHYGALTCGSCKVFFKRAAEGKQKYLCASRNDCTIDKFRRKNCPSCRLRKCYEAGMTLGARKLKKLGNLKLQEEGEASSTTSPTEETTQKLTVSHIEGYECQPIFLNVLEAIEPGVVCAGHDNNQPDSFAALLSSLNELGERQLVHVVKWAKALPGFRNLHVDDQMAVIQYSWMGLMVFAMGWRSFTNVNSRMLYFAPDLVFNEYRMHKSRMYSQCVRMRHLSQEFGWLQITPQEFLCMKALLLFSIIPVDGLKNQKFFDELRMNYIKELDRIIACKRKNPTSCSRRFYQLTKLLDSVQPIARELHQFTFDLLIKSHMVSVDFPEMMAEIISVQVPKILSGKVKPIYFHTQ
# Procedure, shortened: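 Growth-kinetic antagonist readout in 22Rv1 cells, taken 80 h after continuous compound exposure. Activity fitted as signal loss relative to DMSO negative control.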
# [5] = ArunA_NOG_BranchPointsPerNeurite: ArunA Biomedical's Neurite Outgrowth (NOG) Assay for Branch Points Per Neurite (AID 2283759)
# Procedure, shortened: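 Automated image analysis traced neurites (processes >10 um) from valid cell bodies after Hoechst and βIII-tubulin staining. hNN cells from H9 embryonic stem cells, 48 h exposure. Fitted bidirectionally against DMSO.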
# [6] = STM_H9_NormalizedViability: Cytotoxicity Assessment at 120 hours in the Stemina devTOX quickPredict H9 human embryonic stem cell (hESC)-based Assay (AID 2283784)
# Procedure, shortened: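 Pluripotent H9 hESCs were exposed, with chemical and media replaced every 24 h. Viability was read by CellTiter-Fluor fluorescence, background-corrected and normalized to the 0.1% DMSO neutral control per plate. Loss of signal was fitted.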
# AR (gene 367) [7] = target: AR (gene 367) (UniProt P10275); assay: ACEA_AR_agonist_80hr: ACEA Biosciences xCELLigence Real-Time Cell Analysis on Androgen Receptor Agonism for Proliferation (AID 2283783);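 note: hits increase impedance growth signal above DMSO baseline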
# Procedure, shortened: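 Androgen-driven proliferation in 22Rv1 cells is tracked as electrical impedance, taken 80 h after continuous exposure to compound (eight concentrations, 1:4 steps, maximum 100 uM final). Activity is fitted in the positive direction with DMSO as baseline.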
# [8] = target: Luciferin 4-monooxygenase (Photinus pyralis) (UniProt P08659); assay: CCTE_Simmons_QuantiLum_inhib_2: CCTE's Firefly Luciferase Inhibition Assay, Simmons Lab (AID 2283767);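 for AC50: potency for inhibitors that lower luciferase luminescence relative to DMSO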
# Luciferin 4-monooxygenase (Photinus pyralis), sequence (P08659 whole entry, looked up): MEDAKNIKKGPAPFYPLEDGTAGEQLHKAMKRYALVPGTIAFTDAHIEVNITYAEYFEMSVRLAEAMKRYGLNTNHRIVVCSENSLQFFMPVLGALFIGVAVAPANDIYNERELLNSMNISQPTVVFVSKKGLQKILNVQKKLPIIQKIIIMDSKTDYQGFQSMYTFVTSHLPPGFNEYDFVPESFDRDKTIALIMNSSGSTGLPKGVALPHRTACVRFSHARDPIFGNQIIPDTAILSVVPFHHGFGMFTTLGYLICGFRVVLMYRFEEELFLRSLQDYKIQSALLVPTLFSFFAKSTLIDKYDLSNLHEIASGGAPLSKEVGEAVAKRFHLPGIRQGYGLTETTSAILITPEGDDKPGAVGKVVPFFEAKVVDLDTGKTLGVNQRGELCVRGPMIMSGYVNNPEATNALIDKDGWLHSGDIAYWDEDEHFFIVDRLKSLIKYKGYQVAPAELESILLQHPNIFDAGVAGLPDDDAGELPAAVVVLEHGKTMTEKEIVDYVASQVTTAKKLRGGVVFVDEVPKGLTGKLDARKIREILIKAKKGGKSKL
# Procedure, shortened: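 Cell-free recombinant firefly luciferase (5 ng/well) in 200mM potassium phosphate with 1 mg/ml BSA, 30 min at 37C with 8 concentrations from 5 nM to 87.5 uM [final], 0.5% DMSO. Luminescence read after D-luciferin (150uM)/dATP (147uM) reagent injection, pH 7.8; triplicates.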
smiles,measurement,setting,value
CC(O)COc1ccccc1 (stereo not given),outcome,[1],inactive
same,outcome,[2],inactive
same,outcome,[3],inactive
same,outcome,AR (gene 367) [4],inactive
O=C(CCCN1CCC(O)(c2ccc(Cl)cc2)CC1)c1ccc(F)cc1,AC50,[5],73.3 µM (active)
same,AC50,[1],63.8 µM (active)
same,AC50,[2],53.7 µM (active)
same,outcome,[3],inactive
same,outcome,[6],inactive
c1cnc2c(c1)ccc1cccnc12,AC50,[1],3.4 µM (active)
same,AC50,[2],3.57 µM (active)
CN(C)CCOC(c1ccccc1)c1ccccc1,outcome,[1],inactive
same,outcome,[2],inactive
same,AC50,[3],50 µM (active)
same,outcome,AR (gene 367) [7],inactive
same,AC50,[6],8.23 µM (active)
Cc1cc(C(=C2C=CC(=Nc3ccc(S(=O)(=O)O)cc3)C=C2)c2ccc(Nc3ccc(S(=O)(=O)O)cc3)cc2)cc(S(=O)(=O)O)c1N,AC50,[8],42.8 µM (active)
same,outcome,[1],inactive
same,outcome,[2],inactive
same,outcome,[3],inactive
same,outcome,AR (gene 367) [4],inactive
CCCCC(CC)C(=O)O (stereo not given),AC50,[1],4.14 µM (active)
same,outcome,[1],inactive
same,outcome,[2],inactive
same,outcome,[3],inactive
same,outcome,[6],inactive
CN(Cc1cnc2nc(N)nc(N)c2n1)c1ccc(C(=O)N[C@@H](CCC(=O)O)C(=O)O)cc1,outcome,[8],inactive
same,AC50,[1],0.787 µM (active)
same,AC50,[2],0.551 µM (active)
same,outcome,AR (gene 367) [7],inactive
same,AC50,[6],0.0867 µM (active)
same,AC50,AR (gene 367) [4],0.39 µM (active)
Cc1ccc(S(=O)(=O)O)cc1,outcome,[1],inactive
same,outcome,[2],inactive
same,outcome,[3],inactive
CCCCCCCCCCCCOC(=O)c1cc(O)c(O)c(O)c1,outcome,[8],inactive
same,AC50,[1],7.6 µM (active)
same,AC50,[2],3.44 µM (active)
same,AC50,[3],2.97 µM (active)
CCCCc1oc2ccccc2c1C(=O)c1cc(I)c(OCCN(CC)CC)c(I)c1,AC50,[1],9.56 µM (active)
same,AC50,[2],9.15 µM (active)
same,AC50,[3],11.5 µM (active)
same,AC50,[6],4.41 µM (active)
O=C1NS(=O)(=O)c2ccccc21,outcome,[1],inactive
same,outcome,[2],inactive
same,outcome,[3],inactive
CC(C)c1c(C(=O)Nc2ccccc2)c(-c2ccccc2)c(-c2ccc(F)cc2)n1CC[C@@H](O)C[C@@H](O)CC(=O)O,AC50,[1],4.23 µM (active)
same,AC50,[2],4.96 µM (active)
same,AC50,[3],2.91 µM (active)
COc1cc([N+](=O)[O-])ccc1N,outcome,[8],inactive
same,outcome,[1],inactive
same,outcome,[2],inactive
same,outcome,[3],inactive
same,AC50,AR (gene 367) [4],2.99 µM (active)
Cc1ccc(C)c(S(=O)(=O)O)c1,outcome,[1],inactive
same,AC50,[2],0.221 µM (active)
same,outcome,[3],inactive
Cc1cc(Cc2cc(C)cc(C(C)(C)C)c2O)c(O)c(C(C)(C)C)c1,outcome,[8],inactive
same,outcome,[1],inactive
same,AC50,[2],21.4 µM (active)
same,AC50,[3],11.4 µM (active)
O=C(c1ccccc1)c1ccccc1,outcome,AR (gene 367) [7],inactive
same,outcome,[6],inactive
OCC(CO)(CBr)CBr,outcome,[6],inactive
CCCCCCC(C)(C)C(=O)O,outcome,AR (gene 367) [7],inactive

# — PubChem BioAssay (EPA / NIEHS)
